# Results: PubChem BioAssay (NCATS)
# Several values for one entry are separate records, joined by “and”; a condition that tells them apart may be missing. Equal values may be shown once. Values without a mark were called inactive. Inconclusive results are not listed. Activity calls are given as the source filed them. Unless noted, the call rests on the fitted dose curve; in most records, active means well fitted curve in the direction sought with a large enough effect in the repeat runs; inconclusive means weak or mixed curves; inactive means no such curve, though single readings can be large; an effect the other way counts as inactive or inconclusive.
# What was measured:
# [1] = biological target: Nuclear receptor ROR-gamma (Homo sapiens) (UniProt P51449); experiment: qHTS assay for small molecule antagonists of the retinoid-related orphan receptor gamma (ROR-gamma) signaling pathway (AID 651802; active means well fitted curve in the direction sought with a large enough effect; an effect the other way counts as inactive or inconclusive;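 further: CHO cells with doxycycline-induced ROR-gamma expression; series mostly up to about 92 µM; on the % scale 0 is the no-effect control and ±100 the full control effect; nearly all actives have a fitted effect of over 60% in size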)
# Method in brief: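 Antagonism is scored as a fall in luminescence from a RORE-luciferase reporter in CHO cells expressing ROR under a TET-inducible promoter, measured 16hr after doxycycline induction in the presence of compound.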
# [2] = qHTS assay for small molecule agonists of the antioxidant response element (ARE) signaling pathway measured by Nrf2-dependant transcriptional activity (AID 720636);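 further: HepG2 cells with an ARE-driven luciferase reporter; % of control where 0% means no effect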
# Method in brief: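 Nrf2-dependent transcription is measured in ARE-luc HepG2 cells: compound is applied for 16 hr at 37 C after a 6 hr attachment period, and luciferase activity is quantified by luminescence using ONE-Glo.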
# [3] = qHTS assay for small molecule antagonists of the retinoid-related orphan receptor gamma (ROR-gamma) signaling pathway - cell viability counter screen (AID 720652);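 further: CHO reporter cells with doxycycline-induced ROR-gamma expression; series mostly up to about 92 µM; compound exposure lasted 16 hr before ATP read; on the % scale 0 is the no-effect control and ±100 the full control effect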
# Method in brief: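 Cytotoxicity is quantified via intracellular ATP (CellTiter-Glo luminescence) in doxycycline-induced CHO ROR response element-luciferase reporter cells treated with compound for 16 hr at 37 C, 5% CO2.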
# [4] = qHTS assay for small molecule agonists of the antioxidant response element (ARE) signaling pathway measured by Nrf2-dependant transcriptional activity - cell viability counter screen (AID 720653); conditions: ARE-bla HepG2 viability, CellTiter-Glo ATP luminescence, 16 h; hits give low values; further: on the % scale 0 is the no-effect control and ±100 the full control effect
# Method in brief: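 Cytotoxicity counter screen: intracellular ATP quantified by CellTiter-Glo luminescence in the same ARE-bla HepG2 plates, after 16 h compound exposure and a 2 h beta-lactamase substrate step.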
# [5] = qHTS for small molecule inhibitors of Yes1 kinase: Counter Assay (AID 686950; active means well fitted curve in the direction sought with a large enough effect; an effect the other way counts as inactive or inconclusive;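 further: no kinase present so only ADP-Glo detection of a fixed ADP amount is tested; luminescence from ADP-Glo reporting ADP in a fixed ATP and ADP mixture; series mostly up to about 77 µM; 0% = DMSO wells with ATP plus ADP and -100% = ATP-only wells without ADP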)
# Method in brief: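 Luminescence read-out from ADP-Glo quantifies a fixed ADP amount (0.02 mM ADP with 0.08 mM ATP) after 60 min at room temperature; signal is normalized between DMSO wells with ATP/ADP and with 0.1 mM ATP alone.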
# [6] = biological target: Arylsulfatase A (Homo sapiens) (UniProt P15289); experiment: qHTS screen for enhancers of Arylsulfatase A (ASA1): LOPAC Validation Assay (AID 720538; active means well fitted curve in the direction sought with a large enough effect; an effect the other way counts as inactive or inconclusive; further: 0% is about no effect)
# Method in brief: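 Enhancer assay in patient-derived MLD fibroblasts carrying ASA-I179S: 48 h compound exposure at 37 C, then 14 h room-temperature pNCS turnover (0.5 mM final) in lysis buffer. Read by fluorescence at 525/598 nm after NaOH stop.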
# [7] = qHTS for compounds that reverse cellular toxicity of Amyloid beta (A-beta) peptide in yeast: LOPAC Validation Assay (AID 720559; active means well fitted curve in the direction sought with a large enough effect; an effect the other way counts as inactive or inconclusive;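 further: plate controls were DMSO for no effect and equimolar ferric chloride plus clioquinol rescue for full effect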)
# Method in brief: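 Rescue of A-beta toxicity was scored as yeast growth by 600 nm absorbance after 48 hr at 30 C with compound. Normalization used DMSO (negative) and equimolar ferric chloride plus clioquinol (positive).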
# [8] = qHTS for Activators of Parkin Expression: LOPAC Validation Assay (NLuc Reporter) (AID 720572; active means well fitted curve in the direction sought with a large enough effect; an effect the other way counts as inactive or inconclusive;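 further: 0% = DMSO and 100% = positive control compound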)
# Method in brief: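 Parkin promoter-driven FLuc/NLuc neuronal reporter cells; 24 h plating, 7-pt dose response, 24 h at 37 C/5% CO2; FLuc then NanoLuc reagent, 10 min each, luminescence; DMSO/positive control normalized.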
# [9] = qHTS for Activators of Parkin Expression: LOPAC Validation Assay (FLuc Reporter) (AID 720573; active means well fitted curve in the direction sought with a large enough effect; an effect the other way counts as inactive or inconclusive;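 further: 0% = DMSO and 100% = positive control compounds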)
# Method in brief: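 FLuc signal from Parkin-promoter coincidence reporter neuronal cells, normalized to DMSO and positive control (100%). Cells (1,500/well) pre-incubated 24 h, then exposed to LOPAC compounds in 7-point dose response for 24 h at 37 C, 5% CO2.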
# [10] = biological target: Tyrosine-protein kinase Yes (Homo sapiens) (UniProt P07947); experiment: qHTS for small molecule inhibitors of Yes1 kinase: Primary Screen (AID 686947; active means well fitted curve in the direction sought with a large enough effect; an effect the other way counts as inactive or inconclusive;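 further: plate controls were DMSO with enzyme for no effect and no-enzyme DMSO wells for full effect; nearly all actives have a fitted effect of over 60% in size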)
# Method in brief: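 ADP-Glo luminescence readout; final 4 nM Yes1, 0.1 mM ATP, 0.3 mg/mL poly(E4Y), Tris pH 7.5, MgCl2, DTT, Brij-35. 20 min compound preincubation, 60 min reaction at RT. Normalized to DMSO wells with and without enzyme.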
# Chain of Nuclear receptor ROR-gamma (Homo sapiens) (P51449 whole entry, looked up): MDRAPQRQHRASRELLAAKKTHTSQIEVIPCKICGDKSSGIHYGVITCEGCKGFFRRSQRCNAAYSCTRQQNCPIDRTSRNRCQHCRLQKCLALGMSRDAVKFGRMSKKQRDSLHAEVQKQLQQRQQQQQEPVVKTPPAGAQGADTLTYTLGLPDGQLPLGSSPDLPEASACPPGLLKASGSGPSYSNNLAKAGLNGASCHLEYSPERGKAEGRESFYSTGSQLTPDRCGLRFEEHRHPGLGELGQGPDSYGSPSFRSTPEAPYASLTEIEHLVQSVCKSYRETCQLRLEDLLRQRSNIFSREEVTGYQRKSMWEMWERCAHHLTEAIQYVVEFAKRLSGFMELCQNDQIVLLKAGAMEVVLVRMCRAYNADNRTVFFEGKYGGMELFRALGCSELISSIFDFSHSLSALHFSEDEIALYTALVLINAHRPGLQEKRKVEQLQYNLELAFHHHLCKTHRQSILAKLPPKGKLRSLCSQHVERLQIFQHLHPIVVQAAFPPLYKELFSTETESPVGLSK
# Chain of Tyrosine-protein kinase Yes (Homo sapiens) (P07947 whole entry, looked up): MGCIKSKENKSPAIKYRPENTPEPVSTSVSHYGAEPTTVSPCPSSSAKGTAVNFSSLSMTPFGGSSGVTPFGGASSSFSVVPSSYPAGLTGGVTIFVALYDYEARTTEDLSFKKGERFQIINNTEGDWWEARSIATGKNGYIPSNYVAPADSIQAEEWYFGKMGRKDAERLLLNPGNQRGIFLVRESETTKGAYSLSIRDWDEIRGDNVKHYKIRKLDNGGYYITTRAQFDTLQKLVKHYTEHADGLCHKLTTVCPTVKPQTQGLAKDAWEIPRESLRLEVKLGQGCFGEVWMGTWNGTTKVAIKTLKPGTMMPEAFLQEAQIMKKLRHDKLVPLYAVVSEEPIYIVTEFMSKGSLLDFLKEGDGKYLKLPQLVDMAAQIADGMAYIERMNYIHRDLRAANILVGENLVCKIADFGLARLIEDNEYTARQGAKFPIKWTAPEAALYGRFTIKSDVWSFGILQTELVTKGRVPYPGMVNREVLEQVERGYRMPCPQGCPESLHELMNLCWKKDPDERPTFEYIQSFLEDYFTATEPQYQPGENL
# Chain of Arylsulfatase A (Homo sapiens) (P15289 whole entry, looked up): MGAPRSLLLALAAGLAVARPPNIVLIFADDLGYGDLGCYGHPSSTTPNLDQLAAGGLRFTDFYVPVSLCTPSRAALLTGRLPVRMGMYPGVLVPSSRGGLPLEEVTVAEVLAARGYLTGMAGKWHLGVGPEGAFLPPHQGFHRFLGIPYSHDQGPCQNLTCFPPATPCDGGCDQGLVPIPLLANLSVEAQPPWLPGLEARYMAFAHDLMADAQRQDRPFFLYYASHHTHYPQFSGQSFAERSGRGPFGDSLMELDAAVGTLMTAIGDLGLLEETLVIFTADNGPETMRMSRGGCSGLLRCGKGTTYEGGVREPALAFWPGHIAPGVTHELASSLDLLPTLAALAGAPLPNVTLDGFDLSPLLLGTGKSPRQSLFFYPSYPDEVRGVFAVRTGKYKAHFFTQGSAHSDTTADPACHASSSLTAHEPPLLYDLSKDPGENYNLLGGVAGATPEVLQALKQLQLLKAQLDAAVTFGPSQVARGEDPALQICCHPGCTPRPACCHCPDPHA
smiles,measurement,setting,value
CN(C)Cc1ccccc1,outcome,[1],inactive
same,outcome,[2],inactive
same,outcome,[3],inactive
same,max response,[4],-3.95%
COc1cc(O)c2c(c1)/C=C/C[C@H](O)[C@H](O)C(=O)/C=C\C[C@H](C)OC2=O,outcome,[5],inactive
CN[C@H]1CC[C@@H](c2ccc(Cl)c(Cl)c2)c2ccccc21,outcome,[6],inactive
same,outcome,[7],inactive
same,outcome,[8],inactive
same,outcome,[9],inactive
NCCCC(=O)O,outcome,[7],inactive
same,outcome,[8],inactive
same,outcome,[9],inactive
COc1cc(F)c(F)c(Nc2ccc(I)cc2F)c1NS(=O)(=O)C1(CC(O)CO)CC1 (centres undefined),outcome,[10],inactive
same,outcome,[5],inactive
CC(=O)S[C@@H]1CC2=CC(=O)CC[C@]2(C)[C@H]2CC[C@@]3(C)[C@@H](CC[C@@]34CCC(=O)O4)[C@H]12,outcome,[2],inactive
same,max response,[4],-12%
C=Cc1ccccc1,outcome,[1],inactive
same,outcome,[2],inactive
same,outcome,[3],inactive
same,max response,[4],5.41% and 3.34%
CCCCCCCC/C=C\CCCCCCCC(=O)OC[C@@H](O)[C@H]1OC[C@H](O)[C@H]1O,outcome,[2],inactive
same,max response,[4],4.25%
COC(C)=O,outcome,[1],inactive
same,outcome,[2],inactive
same,outcome,[3],inactive
same,max response,[4],11.2%
CCCCCCCCCC(=O)O,outcome,[2],inactive
same,outcome,[3],inactive
same,max response,[4],-4.59% and -4.9%
O=C(O)CC(O)(CC(=O)O)C(=O)O,outcome,[1],inactive
same,outcome,[3],inactive
same,max response,[4],1.31% and -9.81% and -4.69%
O=S(=O)(c1ccccc1)N(CC(F)(F)F)c1ccc(C(O)(C(F)(F)F)C(F)(F)F)cc1,outcome,[2],inactive
same,max response,[4],-21.3%
